# Glioma ERSR ind = inducers of ER stress response in human glioma cells | U87-MG GRP78 promoter luciferase reporter, 16 h | Potency, µM, hits mostly activators | actives 0.02% (n = 420,000) | AID 602332; also: series mostly up to about 76 µM; nearly all actives have a fitted effect of over 35% in size
#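 ERSR induction read as luciferase luminescence (Bright-Glo, 10 min at room temperature) in stably transfected human U87-MG glioma cells exposed to compounds for 16 h, using GRP78 as sensor.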
# G9a block = G9a (human) methyltransferase inhibition | Q96KQ7 | G9a H3K9 monomethylation, AlphaScreen, 2 h | Potency, µM (highest dose often 102 µM), usual class: inhibitors | actives 8.8% (n = 350,000); also: nearly all actives have a fitted effect of over 75% in size
# Target sequence (Q96KQ7 913-1193 limits assumed): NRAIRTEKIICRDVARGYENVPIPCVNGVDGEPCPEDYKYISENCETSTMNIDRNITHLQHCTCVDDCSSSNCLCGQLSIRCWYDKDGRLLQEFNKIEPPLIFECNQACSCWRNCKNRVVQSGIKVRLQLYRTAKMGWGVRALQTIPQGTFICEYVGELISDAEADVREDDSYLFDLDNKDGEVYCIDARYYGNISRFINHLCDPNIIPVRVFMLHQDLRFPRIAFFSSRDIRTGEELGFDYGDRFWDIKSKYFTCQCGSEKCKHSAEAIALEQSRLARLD
#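 Readings reflect AlphaScreen signal from monomethyl-H3K9 antibody detection. HMT at 20 nM; substrate b-H3K9 500 nM; cofactor SAM 20 uM; 2 h RT reaction; compounds tested as titrations in qHTS with 15 min preincubation.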
# Sfp inh = Sfp phosphopantetheinyl transferase inhibition. Q9F4F7. actives 3.5% (n = 310,000). Potency, µM, usual class: inhibitors. Biochemical Sfp PPTase activity, qHTS;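 also: the enzyme is Sfp with the accession as filed and its product quenches rhodamine fluorescence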
#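 Fluorescence-quenching assay: 15 nM Sfp-PPTase preincubated 15 min at room temperature with compound, then 5 uM rhodamine-CoA and 12.5 uM BHQ-2-labelled YbbR peptide added. Fluorescence (ex 525/em 598 nm) read at start and after 30 min; difference gives rate.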
# VDR inhibitor = blocks the human vitamin D receptor; P11473; VDR-SRC2-3 peptide fluorescence polarization, 2 h; Potency, µM, most hits filed as inhibitors; actives 0.93% (n = 400,000)
#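 Measured by FP: displacement of SRC2-3 coactivator peptide from VDR by library compounds, following a two-hour ambient incubation.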
# 12-LOX inh = blocks human arachidonate 12S-lipoxygenase | AID 1671190 | P18054 | actives 1.1% (n = 580,000) | purified 12hLO, xylenol orange hydroperoxide absorbance | Potency, µM (top dose mostly 108 µM), usual class: inhibitors
#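 Purified human 12hLO (150 nM final) in 25 mM Hepes, 0.01% Triton X-100, pH 7.0 was preincubated 15 min at room temperature with compound. Then 40 uM arachidonic acid was added, 30 min. Hydroperoxide was read by Fe-XO absorbance ratio 573/405 nm.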
# A number is an active result; . = inactive; ? = inconclusive; / = no result given; [ ] = remark or other dose. Shown is part of a subset that was picked to be rich in hits. Calls follow the shape of the dose curve; as a rule, active = well fitted curve in the direction sought with a large enough effect; inconclusive = small, poorly fitted or top-dose-only effect, or another doubt; inactive = no such curve, though single readings can be large; an effect the other way counts as inactive or inconclusive.
SMILES,Glioma ERSR ind,G9a block,Sfp inh,VDR inhibitor,12-LOX inh
O=C(/C=C/c1cccc2ccccc12)Nc1ccc(Cl)cc1C(F)(F)F,/,/,/,/,.
CCN(CC)c1ccc(/C=C(/C#N)C(=O)NCc2ccccc2)o1,.,11µM,.,.,?
S=c1[nH]nc(-c2ccccc2)n1/N=C/C=C/c1ccco1,.,1.3µM,50µM,.,40µM
NS(=O)(=O)c1ccc(CCNC(=O)CSc2nc3ccsc3c(=O)n2C2CC2)cc1,.,71µM,.,.,.
Cc1ccc(-c2ccc(CCC(=O)O)n2NC(=O)c2cccs2)cc1,.,?,.,.,.
COc1ccc(N2Cc3ccccc3C2=NC(=O)c2cncc(Br)c2)cc1,.,32µM,.,.,.
O=C1C=CC(=O)N1c1ccc(O)cc1,.,1µM,13µM,25µM,.
NS(=O)(=O)c1ccc(NC(=O)c2cccc(N3C(=O)c4ccccc4C3=O)c2)cc1,.,10µM,?,.,.
O=C(COc1ccccc1)N1C[C@@H](F)[C@@H](OCc2nc3ncccc3[nH]2)C1,/,/,/,/,.
Cc1ccccc1Nc1nc(CSc2nnc(-c3ccoc3C)n2C)cs1,.,40µM,20µM,.,.
Cc1nc2ccc(NC(=O)Cc3cccc(F)c3)cc2s1,.,.,.,.,.
O=C(COC(=O)c1ncc(Cl)c(Cl)c1Cl)Nc1ccc(Cl)cn1,.,45µM,/,.,?
CC(C)C(=O)N1CCC(C(=O)NCC2(c3ccccc3)CC2)CC1,/,/,/,/,.
c1ccc(-c2nnc(N3CCN(c4ccccc4)CC3)nc2-c2ccccc2)cc1,.,13µM,.,.,.
Cn1cc([N+](=O)[O-])c(C(=O)NNC(=O)c2ccc([N+](=O)[O-])cc2)n1,.,45µM,.,.,.
Cc1ccc(/C=C(\C#N)C(=O)NC2CCCC2)o1,/,/,/,/,.
CC1(C)OC(c2ccccc2)=C/C(=C/C=N/NC(=O)c2ccncc2)O1,.,.[12.7 µM],.,.,.
O=C(CN1CC[n+]2c(-c3cccs3)csc21)c1ccc(-c2ccccc2)cc1,.,/,.,?,?
COc1ccc(Nc2oc(COc3ccc(C)cc3)nc2C#N)cc1,?,?,.,.,.
O=C(CSc1nnc2scc(-c3ccccc3)n12)c1ccc2c(c1)OCCO2,.,89µM,.,.,.
Cc1cc(Nc2cccc(F)c2)nc(-c2ccccc2)n1,/,/,/,/,.
C/C=C/C(=O)Nc1nnc(C2CCCCC2)s1,.,?,.,.,.
Cn1c(=O)c2c(-c3ccc(Cl)cc3)n(Cc3ccc(Cl)cc3)cc2n(C)c1=O,.,.,/,.,?
CCN(Cc1ccccc1)c1ccc(/C=C(\C#N)c2ccccn2)cc1,.,50.1µM,?,.,?
CC1(C)CC(NC(=S)NC2CC3CCC2C3)CC(C)(C)N1 (configuration not stated),/,/,/,/,.
SMILES,Glioma ERSR ind,G9a block,Sfp inh,VDR inhibitor,12-LOX inh
O=C(CSc1nccn1-c1cccc(Cl)c1)Nc1ccc2c(c1)OCO2,.,11.2µM,/,.,.
Cc1csc(NC(=O)c2cccnc2)n1,.,.,.,.,.
CC(/C=N/n1c(-c2cccnc2)n[nH]c1=S)=C\c1ccco1,.,1.3µM,.,.,?
Cc1ccc(C(=O)c2sc(Nc3ccc(Cl)cc3C)nc2N)cc1,/,/,/,/,28.2µM
COc1ccc2c(c1)C(C)=CC(C)(C)N2C(=O)Nc1cccc(Cl)c1,/,/,/,/,40µM
CCOc1cc(C2CC(=O)N3CN(c4ccccc4)CSC3=C2C#N)cc(Br)c1O (configuration not stated),/,/,/,/,1.78µM
COc1cc2c(cc1OC)CN(c1nc(CN3CCOCC3)nc3sc4c(c13)CCC(C)C4)CC2 (configuration not stated),.,14.1µM,.,.,.
CCOC(=O)CSc1nnc(CNc2ccc(Cl)cc2)n1-c1ccccc1,.,.,?,.,.
O=C(NCc1ccc(Cl)cc1Cl)C1CCCN(c2ncnc3nc[nH]c23)C1 (configuration not stated),/,/,/,/,.
CCCCCCc1ccc(C(=O)NNC(=O)c2ccccc2Cl)cc1,/,/,/,/,.
COCCCNC(=O)C(=O)C1C(=O)Nc2ccccc21 (configuration not stated),.,40µM,.,.,.
COCCN1C(=O)[C@@H]2C[C@@H](CN2Cc2ccccc2Cl)Oc2ccccc21,/,/,/,/,.
CCN(CCO)Cc1cc(=O)oc2c(C)c(C)ccc12,.,50µM,.,.,?
CC1(NC(=O)C2CC2)CN(Cc2nc(-c3ccccc3OCc3ccccc3)cs2)C1,/,/,/,/,.
CSc1ccccc1NC(=O)COC(=O)CNC(=O)CC12CC3CC(CC(C3)C1)C2,/,/,/,/,.
Cc1cc(-c2nn3c(-c4ccccc4)nnc3s2)c2ccccc2n1,.,2.2µM,?,?,.
O=C(COc1ccc(Cl)cc1)NCCc1csc(-c2cccnc2)n1,/,/,/,/,.
Cc1ccccc1/C=N/n1c(COc2ccccc2)n[nH]c1=S,.,2µM,.,.,.
C/C(CCc1oc2c(Br)cc(Br)cc2c1-c1ccc(C)o1)=N\O,.,?,22µM,.,?
COc1ccc2c(COC(=O)c3ccccc3OCC3CCCO3)cc(=O)oc2c1 (configuration not stated),/,/,/,/,.
O=C(COC(=O)CSc1ccc([N+](=O)[O-])cc1)NCCCc1ccccc1,.,/,.,71µM,?
C=CCn1c(-c2ccccc2)c[nH]c1=S,.,?,79µM,.,?
CCOC(=O)c1nsnc1NCCSC(=N)N,.,8.9µM,.,.,45µM
O=C(O)c1cn[nH]c1-n1cnnn1,.,50.1µM,.,.,.
COc1ccccc1N1CCN(CCn2c(=O)[nH]c3c([nH]c4ccccc43)c2=O)CC1,.,.,.,.,.
SMILES,Glioma ERSR ind,G9a block,Sfp inh,VDR inhibitor,12-LOX inh
COc1ccc(CNC(=O)CCSc2nc(-c3ccc4c(c3)OCO4)cc(C(F)(F)F)n2)cc1,.,.,79µM,.,.
Cc1cc(OC(C)C(=O)NCCCN(C)C)c2c(C)cc(=O)oc2c1 (configuration not stated),/,/,/,/,.
CCOC(=O)C1(C)/C(=N/Nc2ccc(Cl)cc2)C(=O)C(=O)N1c1ccccc1 (configuration not stated),.,?,.,.,?
Clc1cccc(CN2CCCCCC2)c1Cl,.,20µM,.,.,?
Cn1c(C(=O)Nc2ccc3c(c2)OCO3)cc2sccc21,.,32µM,.,.,?
c1ccc(N2CCN(c3nc(N4CCCC4)nc4nccnc34)CC2)cc1,/,/,/,/,.
Nn1c(Cc2ccccc2F)n[nH]c1=S,.,20µM,?,.,.
CCOC(=O)c1c(NC(=O)COC(=O)c2ccncc2)sc(C)c1C,.,.,79µM,.,.
Cc1ccc(CN2CCN(/N=C/c3cc([N+](=O)[O-])ccc3Cl)CC2)cc1,.,?,.,.,.
